# Measurements published in PubChem BioAssay.
# The source made the active and inactive calls.
# Key:
# [1] = binders of probe aFSTL3 on microarray, primary screen, stem cell growth factor project, biochemical, small-molecule microarray, fluorescence 635/667 (AID 1064); details: higher = more signal;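 also: measures binding of the biotinylated anti-FSTL3 antibody to printed compounds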
# [2] = binders from COS7 lysate, DM2A8 probe, primary screen, torsin A project, cell lysate, small-molecule microarray, fluorescence 635/667 (AID 1065); details: higher = more signal, COS7 lysate expressing mutant human TOR1A
# [3] = binders of probe aFGF2 on microarray, primary screen, stem cell growth factor project, biochemical, small-molecule microarray, fluorescence 635/667 (AID 1067); details: higher = more signal;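 also: measures binding of biotinylated aFGF2 protein to printed compounds on slides; z-score merges feature fluorescence and signal-to-noise across triplicate slides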
# [4] = binders of probe aFGF10 on microarray, primary screen, stem cell growth factor project, biochemical, small-molecule microarray, fluorescence 635/667 (AID 1071); details: higher = more signal;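 also: score merges 667 nm spot intensity and signal to noise from triplicate slides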
# [5] = molecular target: Neurogenic locus notch homolog protein 2 (Homo sapiens) (UniProt Q04721); test: Notch2 binders on small-molecule microarrays, primary screen, biochemical, small-molecule microarray, 635 nm fluorescence, stem cell growth factors (AID 1073); details: Notch2 binding, higher = more signal
# Chain of Neurogenic locus notch homolog protein 2 (Homo sapiens) (Q04721 whole entry, looked up, canonical isoform): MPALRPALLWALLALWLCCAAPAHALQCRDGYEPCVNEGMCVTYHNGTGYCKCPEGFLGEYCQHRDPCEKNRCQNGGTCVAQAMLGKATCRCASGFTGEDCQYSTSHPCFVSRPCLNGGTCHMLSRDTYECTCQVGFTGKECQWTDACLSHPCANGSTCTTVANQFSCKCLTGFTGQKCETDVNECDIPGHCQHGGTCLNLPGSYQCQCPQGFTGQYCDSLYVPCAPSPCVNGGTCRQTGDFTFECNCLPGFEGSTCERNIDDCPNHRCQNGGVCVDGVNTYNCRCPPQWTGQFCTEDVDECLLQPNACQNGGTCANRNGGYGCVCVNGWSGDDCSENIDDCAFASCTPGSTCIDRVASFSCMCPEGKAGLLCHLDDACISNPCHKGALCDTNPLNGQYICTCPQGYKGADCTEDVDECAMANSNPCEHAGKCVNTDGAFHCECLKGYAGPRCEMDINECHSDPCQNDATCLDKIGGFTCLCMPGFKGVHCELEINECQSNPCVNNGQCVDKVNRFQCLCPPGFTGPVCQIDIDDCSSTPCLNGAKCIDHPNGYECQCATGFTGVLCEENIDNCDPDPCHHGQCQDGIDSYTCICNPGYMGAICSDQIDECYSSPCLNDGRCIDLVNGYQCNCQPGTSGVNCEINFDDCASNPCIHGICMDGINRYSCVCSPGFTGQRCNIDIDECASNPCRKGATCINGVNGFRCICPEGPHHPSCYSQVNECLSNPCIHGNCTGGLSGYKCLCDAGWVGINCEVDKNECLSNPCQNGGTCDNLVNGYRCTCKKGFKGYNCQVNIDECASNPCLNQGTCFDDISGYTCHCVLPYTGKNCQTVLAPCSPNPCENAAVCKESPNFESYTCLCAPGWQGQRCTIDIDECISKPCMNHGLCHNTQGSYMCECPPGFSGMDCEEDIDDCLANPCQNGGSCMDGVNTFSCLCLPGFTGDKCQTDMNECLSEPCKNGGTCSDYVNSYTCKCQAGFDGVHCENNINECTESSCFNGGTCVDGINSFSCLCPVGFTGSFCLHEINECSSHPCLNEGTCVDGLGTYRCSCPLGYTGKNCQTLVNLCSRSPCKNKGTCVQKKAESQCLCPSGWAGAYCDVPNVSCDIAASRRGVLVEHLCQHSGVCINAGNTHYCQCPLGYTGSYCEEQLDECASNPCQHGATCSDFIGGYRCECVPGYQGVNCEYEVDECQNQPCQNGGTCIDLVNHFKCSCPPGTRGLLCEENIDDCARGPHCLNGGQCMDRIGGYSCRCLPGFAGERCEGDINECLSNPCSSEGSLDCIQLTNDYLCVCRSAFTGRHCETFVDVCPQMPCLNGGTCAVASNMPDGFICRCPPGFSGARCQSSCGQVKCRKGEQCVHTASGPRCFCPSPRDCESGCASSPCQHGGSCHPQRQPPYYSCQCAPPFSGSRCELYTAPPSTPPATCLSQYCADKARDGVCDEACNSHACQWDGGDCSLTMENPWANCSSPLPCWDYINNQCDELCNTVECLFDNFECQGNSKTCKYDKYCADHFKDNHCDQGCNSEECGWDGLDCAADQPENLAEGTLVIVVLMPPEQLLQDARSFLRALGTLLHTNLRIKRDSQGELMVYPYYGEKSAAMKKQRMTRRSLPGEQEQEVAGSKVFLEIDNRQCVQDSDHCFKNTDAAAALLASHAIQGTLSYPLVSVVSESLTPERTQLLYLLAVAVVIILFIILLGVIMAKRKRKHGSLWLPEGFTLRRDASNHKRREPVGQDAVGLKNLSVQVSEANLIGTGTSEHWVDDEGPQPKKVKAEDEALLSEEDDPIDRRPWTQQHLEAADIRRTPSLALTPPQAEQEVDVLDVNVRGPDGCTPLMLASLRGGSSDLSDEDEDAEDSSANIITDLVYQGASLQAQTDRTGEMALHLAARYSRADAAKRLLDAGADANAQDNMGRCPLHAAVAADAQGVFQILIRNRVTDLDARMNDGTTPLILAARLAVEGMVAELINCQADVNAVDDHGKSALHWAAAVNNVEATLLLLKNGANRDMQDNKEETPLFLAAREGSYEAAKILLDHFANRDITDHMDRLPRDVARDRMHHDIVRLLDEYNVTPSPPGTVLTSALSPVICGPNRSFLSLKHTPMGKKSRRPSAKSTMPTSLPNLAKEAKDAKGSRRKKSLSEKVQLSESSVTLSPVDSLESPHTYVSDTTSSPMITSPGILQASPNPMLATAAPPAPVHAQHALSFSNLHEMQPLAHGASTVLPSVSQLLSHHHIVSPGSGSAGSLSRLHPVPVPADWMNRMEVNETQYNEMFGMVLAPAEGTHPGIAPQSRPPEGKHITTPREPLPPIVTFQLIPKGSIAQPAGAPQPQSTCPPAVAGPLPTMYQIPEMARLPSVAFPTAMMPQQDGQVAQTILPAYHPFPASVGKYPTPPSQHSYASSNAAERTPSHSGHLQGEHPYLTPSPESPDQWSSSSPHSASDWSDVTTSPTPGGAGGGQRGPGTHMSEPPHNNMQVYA
# [6] = molecular target: Pro-neuregulin-1, membrane-bound isoform (Homo sapiens) (UniProt Q02297); test: NRG1 binders on small-molecule microarrays, primary screen, psychiatric disease protein project, biochemical, small-molecule microarray, fluorescence 635/667 (AID 1075); details: NRG1 binding, 635 nm fluorescence, higher = more signal;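 also: score combines 667 nm spot fluorescence with signal to noise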
# Chain of Pro-neuregulin-1, membrane-bound isoform (Homo sapiens) (Q02297 whole entry, looked up, the tested form may be a part, canonical isoform): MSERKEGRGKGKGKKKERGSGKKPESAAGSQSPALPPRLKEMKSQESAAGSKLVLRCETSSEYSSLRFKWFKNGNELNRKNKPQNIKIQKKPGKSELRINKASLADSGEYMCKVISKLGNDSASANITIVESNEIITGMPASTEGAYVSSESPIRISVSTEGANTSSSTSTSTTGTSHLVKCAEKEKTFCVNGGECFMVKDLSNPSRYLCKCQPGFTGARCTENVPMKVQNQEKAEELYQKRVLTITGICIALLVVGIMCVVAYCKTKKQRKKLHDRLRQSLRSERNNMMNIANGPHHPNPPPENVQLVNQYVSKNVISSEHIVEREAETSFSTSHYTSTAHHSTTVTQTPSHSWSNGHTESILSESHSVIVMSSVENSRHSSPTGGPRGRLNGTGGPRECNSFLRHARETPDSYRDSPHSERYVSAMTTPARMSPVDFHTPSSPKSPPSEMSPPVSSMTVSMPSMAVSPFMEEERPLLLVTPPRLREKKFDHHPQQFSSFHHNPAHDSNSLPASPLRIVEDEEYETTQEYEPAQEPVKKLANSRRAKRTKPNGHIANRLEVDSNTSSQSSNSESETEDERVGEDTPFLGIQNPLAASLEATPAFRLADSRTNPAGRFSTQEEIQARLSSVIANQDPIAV
# [7] = system: Neuregulin-1 EGF-like domain; test: binders of neuregulin-1 EGF-like domain, primary screen, biochemical, small-molecule microarray, 635 nm fluorescence (AID 1081); details: small-molecule microarray binding, higher = more signal;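 also: binding of the protein to compounds printed on small-molecule microarray slides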
# [8] = FRG1 promoter luciferase signal modulators, primary screen, FRG1 inhibition for FSHD, cell-based, C2C12 myotubes, firefly/Renilla luciferase, luminescence (AID 1084); details: higher = more signal, called active from +8 up or from −8 down
# [9] = binders of probe aFST on microarray, primary screen, stem cell growth factor project, biochemical, small-molecule microarray, fluorescence 635/667 (AID 1086); details: higher = more signal;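 also: score merges 667 nm fluorescence with signal-to-noise of each printed compound spot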
# [10] = binders of probe aHhip on microarray, primary screen, stem cell growth factor project, biochemical, small-molecule microarray, fluorescence 635/667 (AID 1087); details: higher = more signal;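 also: score merges spot fluorescence at 667nm with spot signal to noise ratio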
# [11] = system: PRMT1 (protein arginine N-methyltransferase 1); test: PRMT1 binders on small-molecule microarrays, primary screen, biochemical, small-molecule microarray, 635 nm fluorescence (AID 1088); details: small-molecule microarray binding, higher = more signal;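 also: binding of Prmt1 protein to compounds spotted on small-molecule microarray slides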
# [12] = yeast growth modulation, basal conditions, primary screen, YJM789 clinical isolate, OD600, 24 h (AID 1089);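 also: growth of clinical yeast isolate S. cerevisiae YJM 789 seeded 1000 cells per well; test concentration not given here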; details: S. cerevisiae YJM789 growth, higher = more signal, called active from +8 up or from −8 down
# [13] = fission yeast growth modulation, primary screen, strain 972, OD600, 24 h, no modulator (AID 1090);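 also: basal condition with compound alone and no growth modifier present; test concentration not given here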; details: S. pombe 972 growth, higher = more signal, called active from +8 up or from −8 down
# [14] = S. cerevisiae growth modulation with rapamycin, primary screen, strain BY4716, OD600, 96 h (AID 1091); details: higher = more signal, called active from +8 up or from −8 down; also: test concentration not given here
# [15] = molecular target: Torsin-1A-interacting protein 2 (Homo sapiens) (UniProt Q8NFQ8); test: LULL1 binders on small-molecule microarray, primary screen, cell lysate, human LULL1 lysate, 635/667 nm fluorescence (AID 1092); details: hLULL1 lysate binding, 635 nm fluorescence, higher = more signal;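 also: probe is lysate of COS7 cells overexpressing human LULL1; score merges per-feature 667 nm fluorescence with signal-to-noise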
# Chain of Torsin-1A-interacting protein 2 (Homo sapiens) (Q8NFQ8 whole entry, looked up): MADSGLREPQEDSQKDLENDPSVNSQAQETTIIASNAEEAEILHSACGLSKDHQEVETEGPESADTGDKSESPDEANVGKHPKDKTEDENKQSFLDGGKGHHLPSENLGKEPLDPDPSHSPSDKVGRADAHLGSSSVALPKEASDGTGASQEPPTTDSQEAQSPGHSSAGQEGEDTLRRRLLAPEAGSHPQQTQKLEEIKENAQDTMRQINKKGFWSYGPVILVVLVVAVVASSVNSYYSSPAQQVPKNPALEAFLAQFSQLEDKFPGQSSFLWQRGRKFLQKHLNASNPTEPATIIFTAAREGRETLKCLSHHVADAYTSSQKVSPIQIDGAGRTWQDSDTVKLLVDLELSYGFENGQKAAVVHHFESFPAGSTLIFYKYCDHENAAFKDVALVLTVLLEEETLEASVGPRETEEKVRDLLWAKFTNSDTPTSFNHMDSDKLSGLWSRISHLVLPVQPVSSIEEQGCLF
# [16] = E. coli growth modulation, two-sided OD650, primary screen, E. coli filamentation project, strain DRC41, 24 h (AID 1093); details: OD650, 24 h, higher = more signal, called active from +8 up or from −8 down;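 also: MC1000 strain lacking acrAB efflux and sulA so SOS filamentation is blocked; test concentration not given here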
# [17] = small-molecule microarray binders of probe aLefty2, primary screen, biochemical, biotinylated probe, 635/667 nm fluorescence (AID 1094); details: higher = more signal;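 also: score merges spot fluorescence near 667 nm with spot signal-to-noise ratio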
# [18] = system: Noggin (protein binding on small-molecule microarray); test: Noggin binders on small-molecule microarray, primary screen, biochemical, 635/667 nm fluorescence (AID 1095); details: 635 nm fluorescence, higher = more signal;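 also: score merges 667 nm feature fluorescence with signal to noise over triplicate slides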
# [19] = molecular target: Neurogenic locus notch homolog protein 3 (Homo sapiens) (UniProt Q9UM47); test: NOTCH3 binders on small-molecule microarray, primary screen, biochemical, 635/667 nm fluorescence (AID 1096); details: NOTCH3 binding, 635 nm fluorescence, higher = more signal
# [20] = small-molecule microarray binders of probe aEGFR, primary screen, biochemical, biotinylated probe, 635/667 nm fluorescence (AID 1097); details: higher = more signal;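 also: probe is a biotinylated anti-EGFR antibody binding compounds printed on slides; score combines fluorescence near 667 nm and signal to noise of each spot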
Compound,composite z-score [1],composite z-score [2],composite z-score [3],composite z-score [4],composite z-score [5],composite z-score [6],composite z-score [7],z-score [8],composite z-score [9],composite z-score [10],composite z-score [11],z-score [12],z-score [13],z-score [14],composite z-score [15],z-score [16],composite z-score [17],composite z-score [18],composite z-score [19],composite z-score [20]
CCCNC(=O)OC[C@H]1O[C@H](CCON=Cc2ccc(C(=O)N3[C@H](c4ccc(C)cc4)[C@@H](C)CC[C@H]3C(=O)OC)cc2)C=C[C@@H]1Oc1ccc(OC)cc1,-0.52,0.304,-0.173,0.335,0.458,0.448,0.51,0.868 (inactive),0.598,-0.102,1.15,0.0299 (inactive),1.68 (inactive),1.25 (inactive),1.02,0.215 (inactive),-0.263,1.03,0.607,-0.307
COc1ccc(O[C@H]2C=C[C@@H](c3ccccc3)O[C@@H]2CON=C2[C@H]3CCn4c(=O)n(-c5ccccc5)c(=O)n4[C@H]3[C@H](O)[C@@H]3O[C@H]23)cc1,-0.135,0.451,-0.0973,0.372,1.24,0.238,0.63,-0.243 (inactive),0.358,0.197,1.3,-0.417 (inactive),0.444 (inactive),0.661 (inactive),0.86,-0.745 (inactive),-0.206,0.437,0.863,0.0009
COCCNC(=O)OCC1CCCC2(CC(OC(=O)NCc3ccc4c(c3)OCO4)CC(CCC(=O)N[C@@H](C)C(=O)OC)O2)O1 (stereo not given in full),-0.463,0.362,-0.116,0.387,1.05,0.191,0.699,0.502 (inactive),0.171,-0.0994,1.52,-0.05 (inactive),1.02 (inactive),-0.62 (inactive),1.55,-0.427 (inactive),-0.161,0.54,1.1,-0.0286
COc1ccc(O[C@H]2C=C[C@@H](c3ccccc3)O[C@@H]2CON=C(C)CCN2CCc3nc(-c4ccccc4)c(-c4ccccc4)cc3C2)cc1,-0.311,0.183,-0.0909,-0.631,-0.167,0.617,-0.0088,0.282 (inactive),0.371,0.136,0.307,0.549 (inactive),-0.513 (inactive),-2.92 (inactive),0.607,0.669 (inactive),-0.148,0.111,-0.183,-0.133
COC(=O)[C@@H]1CC[C@H](C)[C@@H](c2ccc(C)cc2)N1C(=O)c1ccc(C=NOCC[C@@H]2C=C[C@H](OC(C)=O)[C@@H](COC(C)=O)O2)cc1,-0.381,0.333,-0.11,0.332,0.7,0.102,0.61,0.579 (inactive),0.0627,0.0505,0.903,1.09 (inactive),1.58 (inactive),1.81 (inactive),0.105,0.411 (inactive),-0.0736,0.647,0.792,-0.0397
C[C@H]1COC(=O)[C@@H]2CCCN2C(=O)[C@@H](C)COC(=O)[C@H](Cc2ccccc2)NC1=O,-0.596,0.142,-0.183,0.525,0.731,-0.147,0.184,-0.0297 (inactive),0.761,-0.0645,0.907,-0.801 (inactive),0.103 (inactive),-1.2 (inactive),1.24,0.0412 (inactive),-0.141,0.396,0.889,0.081
C#CCCCON=C1C[C@@H](O)[C@@H](O)[C@@H]2[C@@H]3C(=O)N(Cc4ccccc4)C(=O)[C@@H]3CC[C@@H]12,-0.19,0.421,-0.0887,0.0443,0.181,0.0645,-0.816,-0.211 (inactive),0.53,0.0176,-0.526,-0.956 (inactive),-0.351 (inactive),-1.61 (inactive),-0.569,0.49 (inactive),-0.0409,0.224,0.0798,-0.14
COC(=O)[C@@H]1CC[C@H](C)[C@@H](c2ccc(C)cc2)N1C(=O)c1ccc(C=NO[C@@H]2O[C@H](COC(C)=O)[C@@H](OC(C)=O)[C@H](OC(C)=O)[C@H]2OC(C)=O)cc1,-0.241,0.427,-0.0985,0.514,0.527,0.0818,0.319,0.861 (inactive),0.337,0.0749,1.43,1.26 (inactive),-0.631 (inactive),0.876 (inactive),0.475,-1.3 (inactive),-0.0873,0.199,0.864,0.129
COC(=O)[C@@H]1CC[C@@H](C)[C@H](c2ccc(Br)cc2)N1,-0.364,-0.0471,-0.163,0.321,0.0422,-0.303,-0.356,-1.02 (inactive),-0.199,-0.184,0.265,0.0156 (inactive),-0.179 (inactive),-0.116 (inactive),-0.188,0.104 (inactive),-0.0943,0.255,-0.275,-0.125
O=C1CCCC=C1C(O)CCCCBr (stereo not given),0.383,-0.0756,-0.0695,0.0586,0.948,0.932,0.0079,6.9 (inactive),0.227,-0.0994,-0.25,-3.03 (inactive),-20.8 (active),-1.04 (inactive),1.7,0.518 (inactive),0.263,1.03,0.474,-0.0742
